Screens (PubChem BioAssay)
A-T KAP1 phos – potential ataxia-telangiectasia treatment | F2112 A-T fibroblasts, KAP-1 phosphorylation AlphaLISA; neocarzinostatin DNA damage 30 min before lysis | Potency, µM (series often up to 57.5 µM), for inactives: at the top dose activation, usual class: activators | hit rate 0.19% among 320,000; also: potency is read from the fitted curve at half-maximal effect; % of control where 0% means no effect; nearly all actives have a fitted effect of over 45% in size
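ATM-like activity read as KAP-1 phosphorylation via AlphaLISA donor/acceptor antibody pairs after lysis and 6 hr at 25C. Cells were ATM-null patient fibroblasts (F2112, hTERT), dosed 60 min, then exposed to the DSB inducer NCS for 30 min.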
Nrf2 inh – inhibitors of Nrf2 signaling; A549 ARE-Fluc reporter, luciferase luminescence, 18-24 h; Potency, µM (doses to about 46 µM), inactives show top-dose activity change, negative = inhibition, usual class: inhibitors; hit rate 2.1% among 360,000; also: potency is read from the fitted curve at half-maximal effect; % is scaled to controls: 0 for no effect and ±100 for the full control effect; nearly all actives have a fitted effect of over 60% in size
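A549 ARE_Fluc cells (5000/well, 5% FBS OPTI-MEM) pre-incubated 2 h, then treated with compounds 18-24 h at 37C/5% CO2 in concentration-response. CellTiter-Fluor viability read first; BugLite luciferase luminescence after 15 min at room temperature gives Nrf2 activity.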
TCR activator – T cell receptor activation; primary human leukocytes, anti-CD3, IL-2 HTRF, 48 h; Potency, µM (series often up to 9.22 µM), inactives show at the highest dose activation of IL-2 secretion, most hits filed as activators; 330,000 tested, under 10 active; also: % of control where 0% means no effect
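Readout: HTRF IL-2, Eu-cryptate/d2 antibody pair, 320nm excitation, 665nm emission. Stimulus: a-CD3 beads, no co-stimulation. Cells: primary human leukocytes. Exposure: 48 hr with compound.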
CCT chaperon mod – modulators of cytosolic chaperonin (CCT/TRiC) activity | activity change, % (test concentration not listed), hits read low | AID 651819 | hit rate 0.3% among 360,000 | purified chaperonin ATPase assay, HTRF ADP detection, 30 min; in the data active = activity change below about -30%; also: % is scaled to controls: 0 for no effect and ±100 for the full control effect
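Enzyme 40 or 20 nM (batch-dependent) in Tris pH 7.4/KCl/MgCl2/DTT; cpd 76 uM single point; ATP 10 uM; 30 min 37 °C; Transcreener ADP HTRF detection, 30 min RT; ratio 665/615.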
A549 tox-1 – A549 cytotoxicity, counter-screen for Nrf2 inhibitors; A549 ARE-Fluc cells, CellTiter-Fluor viability, 18-24 h; Potency, µM (top dose mostly 46 µM), without a hit: at the highest dose activity change, negative = cytotoxicity, usual class: inhibitors; hit rate 0.16% among 390,000; AID 504648; also: potency is read from the fitted curve at half-maximal effect; % is scaled to controls: 0 for no effect and ±100 for the full control effect
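A549 ARE-Fluc cells in 5% FBS OPTI-MEM, 5000 cells/well, rested 2 h then exposed to compounds in concentration-response for 18-24 h at 37 °C. Viability by CellTiter-Fluor fluorescence (Ex 405/Em 525) after 30 min; luciferase luminescence (BugLite, 15 min, RT) read afterwards.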
Nrf2 activator – Nrf2 pathway activation; hit rate 0.31% among 410,000; Potency, µM (doses to about 46.1 µM), for inactives: at the highest dose activation, actives largely listed as activators; AREc32 ARE-luciferase reporter (MCF7-derived line), luminescence, 24 h; AID 624171; also: potency is read from the fitted curve at half-maximal effect; % of control where 0% means no effect; nearly all actives have a fitted effect of over 65% in size
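Quantitative high-throughput format: AREc32 reporter cells, 1000 per well, received compound by pin transfer and were incubated 24 hr at 37 deg C, 5% CO2, before Steady-Glo luminescence detection.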
FLuc counter 3 – counter-screen for Nrf2 inhibitors: firefly luciferase enzyme inhibition; shares compounds with Nrf2 inh; AID 720522; purified firefly luciferase, luminescence inhibition; hit rate 4% among 1,400; Potency, µM (top dose mostly 57.5 µM), inactives show at the top dose activity change, negative = inhibition, most hits filed as inhibitors; also: potency is read from the fitted curve at half-maximal effect; % is scaled to controls: 0 for no effect and ±100 for the full control effect; nearly all actives have a fitted effect of over 65% in size
Target sequence (P08659 whole entry, looked up): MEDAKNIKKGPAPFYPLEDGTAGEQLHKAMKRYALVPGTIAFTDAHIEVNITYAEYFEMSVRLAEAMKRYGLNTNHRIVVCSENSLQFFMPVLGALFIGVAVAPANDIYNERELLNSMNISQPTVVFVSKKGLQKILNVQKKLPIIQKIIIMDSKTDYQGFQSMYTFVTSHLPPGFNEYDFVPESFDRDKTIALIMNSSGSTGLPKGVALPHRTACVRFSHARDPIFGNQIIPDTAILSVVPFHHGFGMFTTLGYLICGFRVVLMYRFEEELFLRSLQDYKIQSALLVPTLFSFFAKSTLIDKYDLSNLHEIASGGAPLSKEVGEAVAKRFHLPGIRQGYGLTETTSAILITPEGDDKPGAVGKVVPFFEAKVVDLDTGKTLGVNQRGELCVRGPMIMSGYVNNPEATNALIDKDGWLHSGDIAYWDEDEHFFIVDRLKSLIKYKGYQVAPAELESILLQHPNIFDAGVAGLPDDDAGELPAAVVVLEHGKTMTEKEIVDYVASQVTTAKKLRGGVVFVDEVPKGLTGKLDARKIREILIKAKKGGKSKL
A549 tox-2 – counter-screen for Nrf2 inhibitors: cytotoxicity in A549 ARE cells | shares compounds with Nrf2 inh | A549 ARE-Fluc cells, cytotoxicity counterscreen | Potency, µM (highest dose often 46.1 µM), without a hit: at the top dose activity change, negative = cytotoxicity, actives largely listed as inhibitors | hit rate 2% among 1,400;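 also: potency is read from the fitted curve at half-maximal effect; cells exposed to compounds for 18 to 24 hours; % is scaled to controls: 0 for no effect and ±100 for the full control effect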
ARE-Fluc inh – Nrf2 inhibition confirmed, A549 ARE-luciferase. A549 ARE-firefly luciferase reporter, luminescence. Potency, µM (highest dose often 46.1 µM), inactives show at the highest dose activity change, negative = inhibition, hits mostly inhibitors. hit rate 74% among 1,400. shares compounds with Nrf2 inh; also: potency is read from the fitted curve at half-maximal effect; % is scaled to controls: 0 for no effect and ±100 for the full control effect; nearly all actives have a fitted effect of over 65% in size
* = called active by the depositor; u = inconclusive; x = no result given; ! = a repeat was not active; [ ] = remark or other dose. A selection: hits, their analogues and other compounds. The true share with any hit is near 2.6%. Unless noted, calls follow the shape of the dose curve; as a rule, active = well fitted curve in the direction sought with a large enough effect; inconclusive = small, poorly fitted or top-dose-only effect, or another doubt; inactive = no such curve, though single readings can be large; an effect the other way counts as inactive or inconclusive.

SMILES	A-T KAP1 phos	Nrf2 inh	TCR activator	CCT chaperon mod	A549 tox-1	Nrf2 activator	FLuc counter 3	A549 tox-2	ARE-Fluc inh
CCN1/C(=C/c2cccc[n+]2C)Sc2ccc(OC)cc21	-8%	5.8µM*	-1%	1	-3%	-2%	-1%	-29%	6.5µM*
CCCCCCC[n+]1ccc(C)c2ccccc21	x	x	x	x	x	x	2%	-15%	x
COc1ccc(Br)cc1CN(C)C(=O)Cc1ccc(OC)c(S(=O)(=O)N2CCOCC2)c1	4%	8.2µM*	x	-1	11%	0%	4%	-2%	0%
Cc1c(Cl)cccc1NC(=O)Nc1c[nH]c(=O)[nH]c1=O	x	-13%	x	x	-6%	0%	x	x	x
COc1ccc(COC(=O)c2[nH]c3c(c2C)C(=O)CC(c2ccc(OC)c(OC)c2)C3)cc1 (stereo not given)	x	6.5µM*	x	x	-8%	-1%	-2%	0%	6.5µM*
CCc1ccc2[nH]c(=O)c(CN(Cc3ccco3)Cc3nnnn3Cc3ccco3)cc2c1	x	u	x	x	-7%	x	x	x	x
CC(C)[C@H](NC(=O)c1ccccc1F)C(=O)Nc1nc2c(s1)CCCC2	-5%	13%	0%[46.1 µM]	0	0%	6%	x	x	x
COCCCNC(=O)C1CCN(C(=O)c2cc3sccc3n2Cc2ccc(Cl)cc2)CC1	x	u	x	x	-15%	1%	x	x	x
CCCCCN(C(=O)CCC(=O)OC(C)C(=O)Nc1ccccc1C)c1c(N)n(CCCC)c(=O)[nH]c1=O (stereo not given)	x	x	x	-10	x	2%	x	x	x
Cc1ccc(N(CC(=O)Nc2cc(C)cc(C)c2)S(=O)(=O)c2c(C)noc2C)cc1	0%	7.3µM*	-8%	0	u	0%	2%	-19%	12µM*
CCOc1ccc(-n2c(-c3ccc(OC)cc3)c[n+]3c2CCCCC3)cc1	0%	2.6µM*	3%[46.1 µM]	0	u	4%	2%	-19%	3.7µM*
Cn1cnnc1SCC(=O)Nc1ccc(C#N)cc1	x	3%	x	x	-2%	-1%	x	x	x
O=C(O)CSc1nnc(-c2ccc(Cl)cc2Cl)n1-c1ccc(Br)cc1	13%	1%	1%	-8	-2%	0%	x	x	x
Cc1cc(C)nc(SCC(=O)c2ccc(F)cc2)n1	5%	5%	x	0	4%	4%	x	x	x
COc1ccc(C)cc1NC(=O)Cn1c(=O)cc(C)c2c(C)nn(C)c21	x	5.8µM*	x	x	-3%	-1%	4%	-4%	2.3µM*
Cc1ccc(-c2nc(CSCC(=O)N3CCOCC3)c(C)o2)cc1	-2%	u	-11%	-3	x	3%	x	x	x
C/C(=C\C(=O)OCCCCCCCCC(=O)O)C[C@@H]1OC[C@H](C[C@@H]2O[C@H]2[C@@H](C)[C@H](C)O)[C@@H](O)[C@H]1O	x	20%	1%	-2	0%	0%	x	x	x
COc1ccc(-c2noc(CCC(=O)NC3CCCCCC3)n2)cc1	9%	16%	2%	0	1%	0%	x	x	x
CCn1nnc(-c2ccc(N)cc2)n1	4%	u	3%	3	1%	0%	x	x	x
COc1ccc(S(=O)(=O)N2CCN(CCOc3ccc(Br)cc3)CC2)cc1OC	-2%	5.8µM*	0%	2	-16%	4%	-11%	u	7.3µM*
Cc1ccccc1-n1ncc2c(SCC(=O)NC3CCCC3)ncnc21	-3%	8.2µM*	0%	0	-20%	0%	0%	-4%	15µM*
CN(c1ccc(C(=O)N2CCN(Cc3ccc4c(c3)OCO4)CC2)cc1)S(=O)(=O)c1ccccc1	0%	6.5µM*	-1%	-2	3%	1%	2%	1%	9.2µM*
COc1cccc(-n2cc(C(=O)Nc3cc(OC)c(OC)c(OC)c3)c3ccccc3c2=O)c1	x	37%	x	x	1%	7%	x	x	x
N#C/C(=C/c1ccc(N2CCCCCC2)o1)c1ccc(F)cc1	x	u	-35%	-4	-13%	25%	x	x	x
COc1ccc(-c2csc(NC(=O)c3ccc(S(=O)(=O)N4CCc5ccccc5C4)cc3)n2)cc1	5%	5.2µM*	4%[46.1 µM]	-2	-11%	1%	4%	0%	-27%
SMILES	A-T KAP1 phos	Nrf2 inh	TCR activator	CCT chaperon mod	A549 tox-1	Nrf2 activator	FLuc counter 3	A549 tox-2	ARE-Fluc inh
Cc1ccc(C(=O)NCc2cccc(C(F)(F)F)c2)cc1S(=O)(=O)N1CCCCC1	2%	3.7µM*	-2%	2	-14%	0%	-2%	-2%	u
CN(Cc1ccccc1)C(=O)c1ccc(NC(=O)Cc2ccc(NC(=O)C3CCCN(C(=O)C4CCC4)C3)cc2)cc1 (stereo not given)	x	u	7%	-2	-2%	4%	x	x	x
COc1cccc(CN2CCc3nc(Nc4ccc5c(c4)OCCO5)ncc3C2)c1	x	x	x	x	4%	5%	x	x	x
Cc1cc2c(s1)c1cnn(Cc3c(F)ccc(C)c3F)c(=O)c1n2C	x	-13%	x	x	0%	x	x	x	x
COCCNC(=O)C1CCN(C(=O)c2cc3sccc3n2Cc2ccc(Cl)cc2)CC1	x	8.2µM*	x	x	u	0%	3%	-24%	5.8µM*
CCCCN(C(=O)c1ccc(N2CCCC2=O)cc1)c1c(N)n(Cc2ccccc2)c(=O)[nH]c1=O	2%	5.8µM*	-2%	-3	-9%	0%	0%	-10%	3.7µM*
C[C@@H]1C[C@H]2[C@@H]3CCC4=CC(=O)C=C[C@]4(C)[C@@]3(F)[C@@H](O)C[C@]2(C)[C@@]1(O)C(=O)CO	4%	0.0046µM*	10%	-1	-9%	-1%	1%	-4%	0.0052µM*
CC(C)c1ccc(NS(=O)(=O)c2ccc(Cl)nc2)cc1	1%	-15%	5%	1	6%	4%	x	x	x
COc1ccc(CCC(=O)Nc2cccc(S(=O)(=O)N3CCOCC3)c2)cc1OC	3%	u	-3%	-3	-7%	0%	x	x	x
